The panel holds about 83,000 compounds, 20% with a hit somewhere; the sample as a whole holds those more often.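 Note: values are percent growth. 100 is the growth of untreated cells, values between 100 and 0 indicate rising inhibition; between -100 and 0 indicates cell death.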 Values without a mark were called inactive. Calls of active or inactive are those of the source. How the source made its calls: active means growth percent below 10; inactive means the rest.
Legend:
Assay in all cases: NCI-60 one-dose screen, 48 h (100 = growth as untreated, 0 = no growth, -100 = all killed)
Settings in all cases: 10 µM unless noted
DU-145 prostate = system: DU-145 prostate
K-562 leukemia = system: K-562 leukemia
MALME-3M melanoma = system: MALME-3M melanoma
MDA-MB-231 breast = system: MDA-MB-231 breast
RXF 393 renal = system: RXF 393 renal
SF-268 CNS = system: SF-268 CNS
SF-295 CNS = system: SF-295 CNS
SF-539 CNS = system: SF-539 CNS
UACC-257 melanoma = system: UACC-257 melanoma
M14 melanoma = system: M14 melanoma
HCT-15 colon = system: HCT-15 colon
HT29 colon = system: HT29 colon
SNB-75 CNS = system: SNB-75 CNS
SNB-19 CNS = system: SNB-19 CNS
U251 CNS = system: U251 CNS
PC-3 prostate = system: PC-3 prostate
SK-MEL-5 melanoma = system: SK-MEL-5 melanoma
UACC-62 melanoma = system: UACC-62 melanoma
LOX IMVI melanoma = system: LOX IMVI melanoma
SK-MEL-28 melanoma = system: SK-MEL-28 melanoma

| SMILES | growth (DU-145 prostate) | growth (K-562 leukemia) | growth (MALME-3M melanoma) | growth (MDA-MB-231 breast) | growth (RXF 393 renal) | growth (SF-268 CNS) | growth (SF-295 CNS) | growth (SF-539 CNS) | growth (UACC-257 melanoma) | growth (M14 melanoma) | growth (HCT-15 colon) | growth (HT29 colon) | growth (SNB-75 CNS) | growth (SNB-19 CNS) | growth (U251 CNS) | growth (PC-3 prostate) | growth (SK-MEL-5 melanoma) | growth (UACC-62 melanoma) | growth (LOX IMVI melanoma) | growth (SK-MEL-28 melanoma) |
| --- | --- | --- | --- | --- | --- | --- | --- | --- | --- | --- | --- | --- | --- | --- | --- | --- | --- | --- | --- | --- |
| Cc1ccc2c(c1)Sc1c(ccc3ccccc13)N2 | 82.9% | 39.7% | 90.7% | 50.6% | 63.6% | 59.5% | 69.8% | 47.5% | 80.4% | 65.4% | 32.3% | 73.3% | 51.8% | 94.5% | 45.3% | 61% | 46% | 58.9% | 45.6% | 84.7% |
| N#CC1=C(/N=C/c2ccccc2)Oc2c(ccc3ccccc23)C1c1ccccc1 (stereo not given) | 17.6% | 12.2% | 49.2% | 19% | 18% | 30.8% | 3.77% (active) | 1.25% (active) | 53.6% | 4.85% (active) | 16.6% | 4.48% (active) | 10.1% | 24.4% | 16.9% | 8.32% (active) | -3.14% (active) | 15.7% | 23.9% | 41.5% |
| COCCN(C(=O)c1ccc(F)cc1F)c1c(N)n(Cc2ccccc2)c(=O)[nH]c1=O | 120% | 96.6% | 120% | 106% | 101% | 111% | 108% | 108% | 106% | 112% | 98.8% | 104% | 105% | 106% | 100% | 97.4% | 108% | 94.3% | 99.3% | 114% |
| CC1=C([Se]CC(OC(=O)[C@@H](CO)NC(=O)OC(C)(C)C)C(=O)NC(C)(C)C)C(=O)c2ccccc2C1=O (stereo not given in full) | -71.1% (active) | -37% (active) | -64.9% (active) | -82.2% (active) | -86.2% (active) | -75.1% (active) | -37.4% (active) | -100% (active) | -87.1% (active) | -100% (active) | -74.1% (active) | -8.15% (active) | -100% (active) | -100% (active) | -95.2% (active) | -71.8% (active) | -98.2% (active) | -100% (active) | -96.4% (active) | -100% (active) |
| O=C1/C(=C/c2ccc(Br)cc2)C=C(c2ccccc2)N1CCc1ccccc1 | 54.1% | 75.5% | 50.5% | 24.8% | 31.5% | 33.7% | -25.6% (active) | 36% | 43.7% | 49.9% | 69.7% | 32.5% | -34.3% (active) | 6.97% (active) | 6.97% (active) | 22.1% | 77.1% | 46.6% | 42.2% | 70.2% |
| CCc1ccccc1NC(=O)/C(C#N)=C/c1ccc(OC)cc1 | 100% | 99.5% | 104% | 105% | 126% | 93.8% | 91.9% | 108% | 108% | 99.1% | 101% | 100% | 99.3% | 111% | 106% | 81.1% | 96.3% | 81.6% | 102% | 92.9% |
| COC(=O)[C@]12CC[C@@H](C)[C@H](C)[C@@H]1C1=CC[C@@H]3[C@@]4(C)C(C=O)=C[C@@](C)(COC(=O)/C=C/c5ccccc5)[C@@H]4[C@H](O)C[C@@]3(C)[C@]1(C)CC2 | -3.76% (active) | 9.93% (active) | -43.2% (active) | 0.0701% (active) | -40.6% (active) | 14.7% | 1.14% (active) | -10.7% (active) | -43.2% (active) | -43% (active) | 2.39% (active) | -22.9% (active) | 2.38% (active) | 49.4% | 2.16% (active) | 12% | -64.4% (active) | -29.7% (active) | -95.5% (active) | -12.5% (active) |
| COc1ccc(C2=Nc3c(N)ncnc3NC(c3ccc4c(c3)OCO4)C2)cc1 (stereo not given) | 97.1% | 113% | 105% | 73.9% | 66% | 89.6% | 118% | 90.3% | 116% | 73.8% | 94.8% | 93.2% | 66.2% | 85% | 94.3% | 77.2% | 88.2% | 80.6% | 94% | 101% |
| CC(C)(C)n1cc(-c2ccnc(NCCCNS(=O)(=O)c3ccccc3)c2)c(-c2ccccc2)n1 | 83.7% | 21.2% | 82.7% | 72% | 62% | 93.1% | 63.2% | 66.4% | 77.9% | 67.1% | 26.5% | 24.7% | 65.1% | 89.4% | 64.3% | 35.6% | 53.2% | 61.8% | 50.9% | 97% |
| Cc1cc(NCCCCNc2ccnc3cc(Cl)ccc23)nc(Nc2ccc(C(=O)N3CCCCC3)cc2)n1 | 21.8% | -46.2% (active) | -76.3% (active) | -41.1% (active) | -74.4% (active) | -38.3% (active) | -60.3% (active) | -79.6% (active) | -67.5% (active) | -85% (active) | -31.6% (active) | -25.4% (active) | -73.4% (active) | 25.1% | -36.3% (active) | 12.2% | -96.5% (active) | -57.8% (active) | -78.3% (active) | -76.5% (active) |
| Cc1ccc(Cl)cc1NC(=O)c1cc2ccccc2cc1O | 7.76% (active) | -33.7% (active) | -32.6% (active) | -56.8% (active) | -15.6% (active) | 9.58% (active) | -9.44% (active) | -0.708% (active) | -7.13% (active) | 2.88% (active) | 8.41% (active) | 7.43% (active) | -14.3% (active) | 22.8% | 2.92% (active) | -12.6% (active) | -74.4% (active) | -11.5% (active) | 3.41% (active) | 9.98% (active) |
| CCOC(=O)c1ccc(N2NC(=O)/C(=C/c3ccc([N+](=O)[O-])o3)C2=O)cc1 | 113% | 114% | 105% | 133% | 44% | 99.8% | 118% | 108% | 90.7% | 116% | 96.6% | 114% | 99.9% | 115% | 108% | 79.2% | 108% | 112% | 91.6% | 108% |
| COc1ccc(-c2nc(SC(C)C)nc(NNC(N)=S)c2C#N)cc1 | 77.7% | 16.9% | 51.7% | 43.3% | 63.7% | 62.5% | 55.2% | 50.1% | 82.7% | 53.8% | 23.6% | 85% | 32.3% | 38% | 52.8% | 55.6% | 28.9% | 22.2% | 40.2% | 58.7% |
| N#C/C(=C\c1ccc2c(c1)OCO2)n1nnc2cc(F)c(F)cc21 | 36.7% | 18% | 70.8% | 80.1% | 32.3% | 74.3% | 102% | 84.5% | 75% | 57% | 40.5% | 30.3% | 20.6% | 82.3% | 83.8% | 51.4% | 75.5% | 47.6% | 57.3% | 92.5% |
| CC1=C([Se]CC(OC(=O)CC[Se]c2ccccc2)C(=O)NCCCCCC(=O)OCc2ccccc2)C(=O)c2ccccc2C1=O (stereo not given) | 22.1% | 39.5% | -31.3% (active) | 32.3% | 35% | 4.54% (active) | -7.86% (active) | 15.3% | 35.9% | -36.8% (active) | 50.1% | 41.2% | 56.2% | 31% | 12.7% | 30.7% | -24.9% (active) | 41.6% | 10.3% | 21.7% |

— PubChem BioAssay (NCI)
